Records with an inconclusive call do not appear. Activity calls are given as the source filed them. Unless noted, calls follow the shape of the full dose curve.
Experiments:
[1] = Nuclear factor erythroid 2-related factor 2/antioxidant responsive element (Nrf2/ARE) small molecule agonists: qHTS cell viability counter screen in human keratinocytes (AID 1919968; active = well fitted curve in the direction sought with a large enough effect in the repeat runs; an effect the other way counts as inactive or inconclusive; also: nearly all actives have a fitted effect of over 55% in size; also: potency is read from the fitted curve at half-maximal effect)
Procedure, shortened: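 Seed 1,500 KeratinoSens cells per well, then incubate 5 h at 37 C/5% CO2. Add compounds in DMSO and incubate 23 h. Add CellTiter-Fluor, wait 1 h and read fluorescence.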

[2] = target: KiSS-1 receptor (Homo sapiens) (UniProt Q969F8); test: Human kisspeptin (KISS1R) small molecule agonists, calcium flux assay in KISS1R-HEK293 cells (AID 1920064; active = well fitted curve in the direction sought with a large enough effect in the repeat runs; an effect the other way counts as inactive or inconclusive)
Procedure, shortened: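 Cells plated and incubated 18 h; dye added, 1 h at 37 C; compounds in DMSO pinned in; signal read at 480/540 nm every second for 3 min. Each compound tested at 15 concentrations in triplicate.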

[3] = p53 small molecule agonists, cell-based qHTS assay with human liver microsomes: qHTS cell viability counter screen (AID 1963579); also: nearly all actives have a fitted effect of over 45% in size
Procedure, shortened: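 Viability of p53RE-bla cells is measured as CellTiter-Glo luminescence following a 16 h, 37 C incubation with compound, liver microsomes from human donors and NADPH.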

[4] = p53 small molecule agonists, cell-based qHTS assay with rat liver microsomes: qHTS cell viability counter screen (AID 1963580); also: nearly all actives have a fitted effect of over 45% in size
Procedure, shortened: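 Intracellular ATP, by CellTiter-Glo luminescence, defines viability. HCT-116 p53RE-bla cells, 4,000 per well, were compound-treated in the presence of rat liver microsomes and NADPH for 16 h at 37 C.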

[5] = target: 5-hydroxytryptamine receptor 2A (Homo sapiens) (UniProt P28223); test: 5-hydroxytryptamine receptor 2A (HTR2A) small molecule agonists, cell-based qHTS assay (AID 1963587); also: nearly all actives have a fitted effect of over 30% in size; also: potency is read from the fitted curve at half-maximal effect
Procedure, shortened: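 Kinetic calcium-flux fluorescence (2 min, 1 sec intervals) after compound addition in agonist mode. HTR2A-CHO cells were cultured 18 h, then dye-loaded 1 h at 37 C.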

[6] = cAMP Responsive Elements (CRE) small molecule agonists, cell-based qHTS assay (AID 1963590)
Procedure, shortened: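 Agonist mode qHTS in CRE-bla HEK 293T cells: compounds dosed from DMSO for 3 h at 37 C/5% CO2, followed by LiveBLAzer B/G FRET substrate for 2 h at room temperature.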

[7] = cAMP Responsive Elements (CRE) small molecule antagonists, cell-based qHTS assay (AID 1963591; active = well fitted inhibition curve with a large enough effect in the signal ratio in the repeat runs, not every such curve was filed as active; the % refers to the signal ratio)
Procedure, shortened: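 Antagonist mode: test compounds are co-incubated with the adenylyl cyclase activator NKH477 (0.25 uM final) on CRE-bla HEK293T cells for 3 h at 37 °C, followed by LiveBLAzer substrate loading.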

[8] = target: Beta-2 adrenergic receptor (Homo sapiens) (UniProt P07550); test: Adrenergic beta2 receptor (ADRB2) small molecule antagonists, cell-based qHTS assay (AID 1963592); also: series mostly up to about 92 µM; nearly all actives have a fitted effect of over 50% in size
Procedure, shortened: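 Cells (CHO, stable ADRB2 overexpression) incubated 18-20hr at 37C; compounds added from DMSO; agonist mix (1nM isoproterenol, 100uM IBMX, 25uM Ro-20-1724) added; 0.5hr RT; d2-cAMP and anti-cAMP-cryptate added; 1hr RT; 665/615 nm read.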

[9] = target: D(2) dopamine receptor (Homo sapiens) (UniProt P14416); test: Dopamine D2 receptor (DRD2) small molecule agonists, cell-based qHTS assay (AID 1963594); also: nearly all actives have a fitted effect of over 35% in size
Procedure, shortened: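 cAMP accumulation in DRD2-HEK293 cells measured by HTRF after 1 h detection; compounds added 10 min before NKH477 (200nM […]) forskolin-analogue stimulation, 30 min at room temperature, with Ro20-1724 present at 0.1 mM final.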

[10] = target: D(2) dopamine receptor (Homo sapiens) (UniProt P14416); test: Dopamine D2 receptor (DRD2) small molecule antagonists, cell-based qHTS assay (AID 1963595; active = well fitted inhibition curve with a large enough effect in the signal ratio in the repeat runs, with a control signal flat; the % refers to the signal ratio)
Procedure, shortened: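 HEK293 cells stably expressing DRD2 were preincubated with 0.1 mM Ro20-1724, then with compound for 10 min at room temperature. Cells were stimulated with 200 nM NKH477 plus 12 nM quinpirole for 30 min, and cAMP was read by HTRF.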

[11] = G protein-coupled receptor (GPCR) small molecule agonists, calcium flux assay: HEK293 wild type cell line counter screen (AID 1920065)
Procedure, shortened: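 Counter-screen of the Tox21 10K library for non-specific calcium release: dye-loaded cells received compounds in DMSO and were monitored by kinetic fluorescence (480/540 nm, 3 min). Fifteen concentrations, run in triplicate.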

[12] = p53 small molecule agonists, cell-based qHTS assay with human liver microsomes (AID 1963577);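 also: p53 response element beta-lactamase reporter cells with liver microsomes plus NADPH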
Procedure, shortened: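 HLM-supplemented p53RE-bla reporter assay: 16 h compound exposure at 37 C, microsomes and NADPH each 0.5 mg/mL final, read by fluorescence intensity.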

[13] = p53 small molecule agonists, cell-based qHTS assay with rat liver microsomes (AID 1963578); also: potency is read from the fitted curve at half-maximal effect
Procedure, shortened: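 Quantitative HTS of the Tox21 10K library: p53RE-bla cells, rat liver microsomes plus NADPH at 0.5 mg/mL final each, 16 h at 37 C, beta-lactamase fluorescence detection.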

[14] = target: 5-hydroxytryptamine receptor 2A (Homo sapiens) (UniProt P28223); test: 5-hydroxytryptamine receptor 2A (HTR2A) small molecule antagonists, cell-based qHTS assay (AID 1963586); also: nearly all actives have a fitted effect of over 45% in size
Procedure, shortened: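 Antagonist-mode intracellular calcium assay: DOI (4 nM) added after 5 min compound pre-incubation at room temperature to dye-loaded HTR2A-CHO cells. Fluorescence followed for 3 min, sampled every second.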

[15] = target: Muscarinic acetylcholine receptor M1 (Homo sapiens) (UniProt P11229); test: Cholinergic receptor muscarinic 1 (CHRM1) small molecule antagonists, cell-based qHTS assay (AID 1963588); also: nearly all actives have a fitted effect of over 40% in size; also: potency is read from the fitted curve at half-maximal effect
Procedure, shortened: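 CHRM1-CHO calcium-flux assay, antagonist mode. Cells were seeded 18 h, dye-loaded 1 h at 37 C and given compound for 5 min at RT, then acetylcholine was added at 50nM. FDSS fluorescence was read 3 min; 15 concentrations, three runs.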

[16] = p53 small molecule agonists, cell-based qHTS assay: qHTS cell viability counter screen (AID 1963581); also: nearly all actives have a fitted effect of over 45% in size
Procedure, shortened: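 Cells: HCT-116 with p53 response element-driven beta-lactamase. Treatment: 16 h, 37 C, compounds in DMSO. Read: CellTiter-Glo luminescence after 30 min RT.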

[17] = p53 small molecule agonists, cell-based qHTS assay (AID 1963582; active = well fitted activation curve with a large enough effect in the signal ratio in the repeat runs, not every such curve was filed as active; the % refers to the signal ratio)
Procedure, shortened: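 Quantitative HTS in p53RE-bla cells: after a 5 h settling period, compounds delivered in DMSO were left on cells for 16 h at 37 C, and reporter induction was measured as fluorescence following 2 h substrate loading.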

[18] = target: Muscarinic acetylcholine receptor M1 (Homo sapiens) (UniProt P11229); test: Cholinergic receptor muscarinic 1 (CHRM1) small molecule agonists, cell-based qHTS assay (AID 1963589); also: nearly all actives have a fitted effect of over 35% in size
Procedure, shortened: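 Agonist-mode qHTS in CHO cells stably carrying human muscarinic M1. Intracellular calcium is tracked by fluorescence every second after compound transfer; each compound runs at 15 concentrations in three independent runs.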

[19] = target: Beta-2 adrenergic receptor (Homo sapiens) (UniProt P07550); test: Adrenergic beta2 receptor (ADRB2) small molecule agonists, cell-based qHTS assay (AID 1963593);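 also: CHO cells stably overexpressing human ADRB2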
Procedure, shortened: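 CHO cells stably over-expressing ADRB2 were plated overnight at 37C, then dosed with compounds plus a stimulation mix containing 100uM IBMX and 25uM Ro-20-1724 for 0.5hr at room temperature. cAMP was measured by HTRF competition, 1hr.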

[20] = target: Gonadotropin-releasing hormone receptor (Homo sapiens) (UniProt P30968); test: Human gonadotropin-releasing hormone receptor (GnRHR) small molecule agonists, calcium flux assay in GnRHR-HEK293 cells (AID 1920063); also: nearly all actives have a fitted effect of over 35% in size
Procedure, shortened: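 Cells: HEK293 stably expressing human GnRHR. Steps: overnight (18 h) culture, 1 h calcium dye loading at 37 C, compound addition, kinetic fluorescence read at 480/540 nm. Each compound tested at 15 concentrations in triplicate.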
% is scaled to controls: 0 for no effect and ±100 for the full control effect.

KiSS-1 receptor (Homo sapiens), sequence (Q969F8 whole entry, looked up): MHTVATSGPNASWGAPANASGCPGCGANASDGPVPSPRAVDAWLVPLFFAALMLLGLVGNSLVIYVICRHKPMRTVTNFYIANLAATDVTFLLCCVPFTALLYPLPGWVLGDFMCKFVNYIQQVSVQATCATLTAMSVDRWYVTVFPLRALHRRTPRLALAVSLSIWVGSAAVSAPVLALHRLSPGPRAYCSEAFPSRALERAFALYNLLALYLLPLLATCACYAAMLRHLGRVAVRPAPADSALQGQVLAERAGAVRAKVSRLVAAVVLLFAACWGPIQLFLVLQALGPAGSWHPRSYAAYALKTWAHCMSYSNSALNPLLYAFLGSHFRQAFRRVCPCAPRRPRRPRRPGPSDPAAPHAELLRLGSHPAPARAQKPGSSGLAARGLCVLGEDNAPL
Beta-2 adrenergic receptor (Homo sapiens), sequence (P07550 whole entry, looked up): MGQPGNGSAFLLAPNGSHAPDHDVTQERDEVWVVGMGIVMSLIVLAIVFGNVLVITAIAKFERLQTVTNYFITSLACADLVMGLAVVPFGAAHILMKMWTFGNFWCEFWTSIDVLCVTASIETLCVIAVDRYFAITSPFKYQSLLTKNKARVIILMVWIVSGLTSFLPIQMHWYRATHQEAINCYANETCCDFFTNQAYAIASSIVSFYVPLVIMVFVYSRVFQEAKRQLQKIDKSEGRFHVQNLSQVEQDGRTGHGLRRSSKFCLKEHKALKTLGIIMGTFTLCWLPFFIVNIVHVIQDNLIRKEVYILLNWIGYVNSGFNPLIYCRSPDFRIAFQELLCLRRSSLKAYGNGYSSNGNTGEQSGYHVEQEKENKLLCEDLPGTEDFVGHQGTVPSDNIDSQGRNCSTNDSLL
5-hydroxytryptamine receptor 2A (Homo sapiens), sequence (P28223 whole entry, looked up): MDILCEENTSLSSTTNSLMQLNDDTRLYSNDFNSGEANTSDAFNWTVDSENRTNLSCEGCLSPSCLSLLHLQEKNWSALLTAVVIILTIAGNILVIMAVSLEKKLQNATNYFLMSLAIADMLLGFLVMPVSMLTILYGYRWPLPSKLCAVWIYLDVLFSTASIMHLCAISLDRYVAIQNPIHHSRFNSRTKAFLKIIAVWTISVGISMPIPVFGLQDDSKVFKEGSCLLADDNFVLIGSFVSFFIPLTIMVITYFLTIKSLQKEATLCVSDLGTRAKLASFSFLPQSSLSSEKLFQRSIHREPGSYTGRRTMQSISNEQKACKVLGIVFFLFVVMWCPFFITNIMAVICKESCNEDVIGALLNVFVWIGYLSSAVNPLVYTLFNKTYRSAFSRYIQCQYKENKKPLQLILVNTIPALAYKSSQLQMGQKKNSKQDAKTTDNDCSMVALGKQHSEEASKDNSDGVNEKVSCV
Muscarinic acetylcholine receptor M1 (Homo sapiens), sequence (P11229 whole entry, looked up): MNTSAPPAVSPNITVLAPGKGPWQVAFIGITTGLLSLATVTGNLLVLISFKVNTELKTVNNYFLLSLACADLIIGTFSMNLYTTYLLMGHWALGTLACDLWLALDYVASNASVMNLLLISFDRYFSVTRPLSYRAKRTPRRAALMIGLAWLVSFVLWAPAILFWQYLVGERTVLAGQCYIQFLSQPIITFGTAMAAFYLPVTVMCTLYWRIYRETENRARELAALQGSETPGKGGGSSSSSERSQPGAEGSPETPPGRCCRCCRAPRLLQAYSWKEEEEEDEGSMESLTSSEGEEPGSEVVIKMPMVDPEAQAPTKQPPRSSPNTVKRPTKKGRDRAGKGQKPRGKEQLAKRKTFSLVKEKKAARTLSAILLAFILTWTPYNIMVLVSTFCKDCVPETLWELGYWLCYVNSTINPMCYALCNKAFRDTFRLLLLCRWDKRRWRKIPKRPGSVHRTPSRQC
D(2) dopamine receptor (Homo sapiens), sequence (P14416 whole entry, looked up): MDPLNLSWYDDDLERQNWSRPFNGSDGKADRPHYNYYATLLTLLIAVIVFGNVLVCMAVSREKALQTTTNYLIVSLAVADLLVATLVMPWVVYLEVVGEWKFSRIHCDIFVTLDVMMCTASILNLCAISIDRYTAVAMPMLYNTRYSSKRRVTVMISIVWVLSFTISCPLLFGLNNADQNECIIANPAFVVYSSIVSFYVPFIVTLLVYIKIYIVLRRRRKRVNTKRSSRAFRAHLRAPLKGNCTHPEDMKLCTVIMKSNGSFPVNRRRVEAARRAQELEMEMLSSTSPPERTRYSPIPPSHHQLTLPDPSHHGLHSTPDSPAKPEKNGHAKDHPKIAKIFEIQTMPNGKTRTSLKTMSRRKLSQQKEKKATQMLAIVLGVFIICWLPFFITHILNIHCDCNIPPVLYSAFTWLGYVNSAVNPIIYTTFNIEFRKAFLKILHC
Gonadotropin-releasing hormone receptor (Homo sapiens), sequence (P30968 whole entry, looked up): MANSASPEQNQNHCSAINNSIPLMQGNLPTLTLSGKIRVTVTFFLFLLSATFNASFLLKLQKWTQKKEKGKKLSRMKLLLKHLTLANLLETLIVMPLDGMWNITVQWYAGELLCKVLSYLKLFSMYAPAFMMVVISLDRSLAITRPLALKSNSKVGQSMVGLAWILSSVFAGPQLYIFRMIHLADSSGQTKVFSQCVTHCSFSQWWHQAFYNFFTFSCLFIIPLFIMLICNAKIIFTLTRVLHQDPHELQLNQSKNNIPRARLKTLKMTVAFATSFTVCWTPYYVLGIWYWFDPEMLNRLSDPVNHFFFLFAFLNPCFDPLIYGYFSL

O=Cc1ccc2c(c1)OCO2
inactive: Potency [1] | Potency [2] | Potency [3] | Potency [4] | Potency [5] | Potency [6] | Potency [7] | Potency [8] | Potency [9] | Potency [10]

C[CH2][Hg][N]1C(=O)C2C(C1=O)C1(Cl)C(Cl)=C(Cl)C2(Cl)C1(Cl)Cl (stereo not given)
active: Potency [1] 5.17 µM | Potency [5] 10.4 µM
inactive: activation [11] -0.0279% [at 11.8 µM] | activation [12] -12.1% [at 13.5 µM] | activation [13] -6.79% [at 13.6 µM] | activity, negative = inhibition [14] 14.2% [at 12.7 µM] | activity, negative = inhibition [15] -14.4% [at 12.6 µM] | activity change, negative = inhibition [8] -18.8% [at 19 µM] | activity change, negative = inhibition [10] 2.84% [at 18.9 µM]

CCCCCCCCCCCCCN1CC(C)OC(C)C1 (stereo not given)
inactive: Potency [1] | Potency [2] | Potency [12] | Potency [13] | Potency [4] | Potency [16] | Potency [17] | Potency [14] | Potency [5] | Potency [18] | Potency [6] | Potency [7] | Potency [19] | Potency [9]

CCOC(=O)C(Cl)C(C)=O (stereo not given)
inactive: Potency [1] | Potency [2] | Potency [11] | Potency [13] | Potency [3] | Potency [4] | Potency [16] | Potency [14] | Potency [18] | Potency [7] | Potency [8] | Potency [9] | Potency [10]
active: Potency [15] 4.26 µM

c1ccc2c(c1)[nH]c1cnccc12
inactive: Potency [1] | Potency [2] | Potency [11] | Potency [3] | Potency [4] | Potency [16] | Potency [5] | Potency [15] | Potency [18] | Potency [6] | Potency [7] | Potency [8] | Potency [19] | Potency [9] | Potency [10]
active: Potency [13] 36.4 µM

Fc1cccc(Cl)c1CCl
inactive: Potency [1] | Potency [2] | Potency [11] | Potency [3] | Potency [4] | Potency [16] | Potency [14] | Potency [5] | Potency [15] | Potency [18] | Potency [6] | Potency [7] | Potency [8] | Potency [10]

CCS(=O)(=O)c1cccnc1S(=O)(=O)NC(=O)Nc1nc(OC)cc(OC)n1
inactive: Potency [1] | Potency [20] | Potency [2] | Potency [11] | Potency [12] | Potency [13] | Potency [3] | Potency [4] | Potency [16] | Potency [17] | Potency [14] | Potency [5] | Potency [15] | Potency [18] | Potency [6] | Potency [7] | Potency [19] | Potency [9] | Potency [10]

Cn1[nH]nnc1=S
inactive: Potency [1] | Potency [20] | Potency [2] | Potency [11] | Potency [12] | Potency [13] | Potency [3] | Potency [4] | Potency [16] | Potency [14] | Potency [5] | Potency [18] | Potency [6] | Potency [7] | Potency [9] | Potency [10]

CC(C)Br
inactive: Potency [1] | Potency [20] | Potency [2] | Potency [11] | Potency [12] | Potency [13] | Potency [3] | Potency [4] | Potency [16] | Potency [17] | Potency [14] | Potency [5] | Potency [15] | Potency [18] | Potency [7] | Potency [8] | Potency [9] | Potency [10]
